A selection: hits, their analogues and other compounds. The true share with any hit is near 17%.
TDP1 cell noCPT: qHTS for Inhibitors of human tyrosyl-DNA phosphodiesterase 1 (TDP1): qHTS in cells in absence of CPT. DT40 Tdp1-/- hTDP1 cells, no CPT, ATP luminescence, 48 h. Potency, µM (highest dose often 46.2 µM), hits mostly inhibitors. actives 15% (n = 420,000); note: nearly all actives have a fitted effect of over 55% in size
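Cells were dispensed at 400 per well, compounds added by pin tool, plates incubated ≥48 hr at 37 °C, then CellTiter-Glo added for 30 min at room temperature before luminescence reading. Line: DT40 Tdp1-/- complemented with hTDP1; camptothecin omitted.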
ATXN2 expr inh: Primary qHTS for Inhibitors of ATXN expression | Potency, µM (series often up to 57 µM), actives largely listed as inhibitors | actives 0.72% (n = 360,000) | HEK-293 ATXN2-luciferase reporter, luminescence, 24 h; note: nearly all actives have a fitted effect of over 55% in size
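qHTS (up to 57 uM final) was run with 24 h compound exposure of reporter cells at 37 °C. Each well was multiplexed: SteadyGlo luminescence measured ATXN2-luciferase expression after a fluorogenic Gly-Phe-AFC viability readout (25 uM final).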
TGFb SMAD3 inh: qHTS for Inhibitors of TGF-b. AID 588855, 2011. actives 1.2% (n = 410,000). HepG2 CAGA-GFP TGF-b/SMAD3 reporter, GFP fluorescence, 18 h; TGF-beta stimulated, 500 pg/mL final. Potency, µM (top dose mostly 46.1 µM), actives largely listed as inhibitors; note: nearly all actives have a fitted effect of over 65% in size
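GFP signal (ex488/em500-530) from TGF-beta-stimulated HEPG2 CAGA-GFP cells, 500 pg/mL final, 18 h at 37 degrees C in DMEM plus 1% FBS, normalized to unstimulated and DMSO-stimulated controls.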
TDP1 cell CPT: qHTS for Inhibitors of human tyrosyl-DNA phosphodiesterase 1 (TDP1): qHTS in cells in presence of CPT; Potency, µM (highest dose often 46.2 µM), actives largely listed as inhibitors; actives 12% (n = 420,000); chicken DT40 Tdp1-/-;hTDP1 cells + 20 nM CPT, ATP luminescence, 48 h; note: nearly all actives have a fitted effect of over 55% in size
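Cell growth measured by CellTiter-Glo luminescence after a minimum 48 h, 37 C compound exposure with 20 nM CPT in Tdp1-knockout DT40 cells stably expressing hTDP1, seeded 400/well; qHTS titration format.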
ATXN viability: Viability Counterscreen for Primary qHTS for Inhibitors of ATXN expression; S2 cells (HEK-293 line with an ATXN2-luciferase reporter) viability, CellTiter-Fluor protease fluorescence, 24 h; Potency, µM (doses to about 56.7 µM), hits mostly cytotoxic; actives 0.49% (n = 400,000); AID 651635, 2014; note: nearly all actives have a fitted effect of over 40% in size
HepG2 tox: qHTS for Inhibitors of TGF-b: Cytotox Counterscreen. HepG2 CAGA-GFP viability, ATP luminescence, 18 h. Potency, µM (doses to about 46.1 µM), most hits filed as cytotoxic. actives 0.76% (n = 410,000). AID 588856, 2011
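HepG2 CAGA-GFP cells (1000/well, DMEM with 1% FBS) received compound, then TGF-beta at 500 pg/mL final, and were incubated 18 hours at 37 degrees C. Viability was read by CellTiter-Glo luminescence. Media-only wells were set as complete cell-killing and DMSO as no toxicity.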
Of the large screens only hits and unclear results are named; the others gave an inactive call. Calls come from the whole dose curve; as a rule, active = well fitted curve in the direction sought with a large enough effect; inconclusive = small, poorly fitted or top-dose-only effect, or another doubt; inactive = no such curve, though single readings can be large; an effect the other way counts as inactive or inconclusive.

COc1ccc(-c2nnc3n(CCc4ccccc4)c(=O)c4ccccc4n23)c(OC)c1	TDP1 cell noCPT 13µM, TDP1 cell CPT 18.4µM, ATXN viability inconclusive
CCn1c(O)c(N=Nc2ccc3ccccc3n2)c2ccccc21	TDP1 cell noCPT 23.1µM, TGFb SMAD3 inh inconclusive, TDP1 cell CPT inconclusive (no result: ATXN2 expr inh)
CCc1ccc(CNC(=O)CCCn2c(=O)c3cccn3c3cccnc32)cc1	TDP1 cell noCPT inconclusive, TDP1 cell CPT 16µM
COc1ccc(-c2cc(C(=O)NCC3CCCO3)c3ccccc3n2)c(OC)c1 (stereo not given)	TDP1 cell noCPT inconclusive, TDP1 cell CPT inconclusive
CCCCn1c(C(C)NC(=O)COC)nc2ccccc21 (stereo not given)	TDP1 cell noCPT inconclusive, TDP1 cell CPT inconclusive
O=C(/C=C/c1c(Cl)cccc1Cl)Nc1ccncc1	TDP1 cell noCPT 21µM, TDP1 cell CPT inconclusive
CCCCCCCOC(=O)C[N+](C)(C)CCOC1CC2CCC1(C)C2(C)C (stereo not given)	TDP1 cell noCPT 1.6µM, ATXN2 expr inh 35µM, TGFb SMAD3 inh inconclusive, TDP1 cell CPT 1.5µM, ATXN viability inconclusive, HepG2 tox 18µM
O=C(NCCCN1CCOCC1)c1ccc(-n2nc(C(F)(F)F)cc2-c2cccs2)cc1	TDP1 cell noCPT 18µM, ATXN2 expr inh inconclusive, TDP1 cell CPT 18µM
Cc1cccn2c(=O)c3cc(C(=O)NC4CCCC4)c(=N)n(C4CCCCC4)c3nc12	TDP1 cell noCPT inconclusive
O=C(OCc1cn([C@H]2C[C@H](c3ccccc3)N(Cc3cccs3)C[C@@H]2O)nn1)c1ccccc1	TDP1 cell noCPT 21µM, TDP1 cell CPT inconclusive
COc1ccc(-n2nc(C(N)=O)c3c2C(=O)N(c2ccc(N4CCCCC4=O)cc2)CC3)cc1	none (no result: TDP1 cell noCPT, TGFb SMAD3 inh, TDP1 cell CPT, ATXN viability, HepG2 tox)
COc1ccccc1CNc1ncncc1-c1cccc(C#N)c1	none (no result: ATXN2 expr inh, TGFb SMAD3 inh, ATXN viability, HepG2 tox)
Cc1ncc2c(c1CNS(=O)(=O)N(C)C)CCN(C(=O)c1ccc(F)cc1Cl)C2	none (no result: ATXN2 expr inh, TGFb SMAD3 inh, HepG2 tox)
CCOc1ccc(N2C(=O)CC(N)C2=O)cc1 (stereo not given)	TDP1 cell noCPT 2.6µM, TGFb SMAD3 inh inconclusive, TDP1 cell CPT 1.8µM
CCOC(=O)CN1C(=O)C(CC)Oc2ccccc21 (stereo not given)	TGFb SMAD3 inh inconclusive
O=S(=O)(c1cc(F)ccc1F)N1CCN(c2ccccn2)CC1	none
COc1cccc(C2C(C(=O)c3ccc(C)o3)=C(O)C(=O)N2c2cc(C)on2)c1 (stereo not given)	TDP1 cell noCPT inconclusive, TDP1 cell CPT 23µM
CCOc1ccc2[nH]c(=O)c(CN(CCc3ccccc3)C(=O)c3cnccn3)cc2c1	TDP1 cell noCPT 16.4µM, TDP1 cell CPT inconclusive
COc1ccc(-c2csc(NC(=S)NC(=O)c3ccco3)n2)cc1Br	TDP1 cell noCPT 2.9µM, TDP1 cell CPT 10µM
COc1c(C(O)CC(C)C)ccc2c1C(=O)OCc1cc(C)cc(O)c1O2 (stereo not given)	TDP1 cell noCPT 18.4µM, TGFb SMAD3 inh inconclusive, TDP1 cell CPT inconclusive
CCC(CC)C(=O)N(C)c1c(C)nc2c(OCc3ccc(Cl)cc3Cl)cccn12	TDP1 cell noCPT 3.7µM, ATXN2 expr inh inconclusive, TGFb SMAD3 inh inconclusive, TDP1 cell CPT 4.6µM, ATXN viability inconclusive
Cc1ccc(-c2noc(C(C)NS(=O)(=O)c3ccc(C)cc3)n2)cc1 (stereo not given)	TDP1 cell noCPT 21µM, TDP1 cell CPT inconclusive, ATXN viability inconclusive
COc1cccc(CC(=O)N2CCC(n3nccc3NC(=O)C3CCOC3)CC2)c1 (stereo not given)	none
Cc1nc(CC(=O)Nc2cccc(C)c2C)cs1	none (no result: ATXN2 expr inh, ATXN viability)
CCCCCCSc1ccc([C@H]2N[C@@](C)(C(=O)OC)[C@H]3C(=O)N(CC)C(=O)[C@@H]23)cc1	TDP1 cell noCPT 18µM, TGFb SMAD3 inh inconclusive, TDP1 cell CPT 23µM, ATXN viability inconclusive
COc1ccccc1C(=O)NCCC(=O)Nc1ncccc1C	none
CCCc1c(Cc2cccc(F)c2)ncn1Cc1cccc(-c2ccccc2)c1	TDP1 cell noCPT 3.7µM, TDP1 cell CPT 3.3µM (no result: ATXN2 expr inh, TGFb SMAD3 inh, ATXN viability, HepG2 tox)
Brc1ccc(NC2=Nc3ccccc3CC2)cc1	TDP1 cell noCPT 16.4µM, TDP1 cell CPT inconclusive
O=C(C[n+]1cccc(Br)c1)c1ccc(I)cc1	TDP1 cell CPT 2.24µM (no result: ATXN2 expr inh, ATXN viability)
Cc1c(N)cc(S(=O)(=O)O)cc1NC(=O)c1cccc([N+](=O)[O-])c1	none
Cc1cc(C(=O)CSc2nc3ccccc3c(=O)[nH]2)c(C)n1CC1CCCO1 (stereo not given)	TDP1 cell noCPT 10µM, TDP1 cell CPT 13µM, ATXN viability inconclusive
CCOc1ccc(CCNC(=O)c2ccc3c(c2)N(Cc2ccccc2F)C(=O)c2ccccc2S3=O)cc1OCC (stereo not given)	TDP1 cell noCPT 23.1µM, TDP1 cell CPT inconclusive
Cc1ccc(NC(=O)c2sc(-n3nc(C)c(Cc4ccc5c(c4)OCO5)c3C)nc2C)cc1C	TDP1 cell noCPT inconclusive, TDP1 cell CPT inconclusive
Cc1ccc(N2CCn3c2nc2c3c(=O)n(CCc3ccccc3)c(=O)n2C)cc1C	none (no result: ATXN2 expr inh, ATXN viability)
Cc1cccc(NC(=O)C2CCN(S(=O)(=O)c3cccs3)CC2)c1	none
CCOc1ccccc1OCCCC(=O)Nc1ccc(S(=O)(=O)Nc2cc(C)nc(C)n2)cc1	none (no result: ATXN2 expr inh)
Cc1ccc2ccc(Cl)cc2n1	none (no result: TDP1 cell noCPT, TGFb SMAD3 inh, TDP1 cell CPT, HepG2 tox)
COCCNC(=O)Cc1c(C)c2cc3c(cc2oc1=O)OC(C)(C)CC3	TDP1 cell noCPT inconclusive, TDP1 cell CPT inconclusive
CC(C)Oc1ccc2c(c1)OC(c1ccccc1)(C(F)(F)F)NC2=O (stereo not given)	TDP1 cell noCPT 26µM, TDP1 cell CPT inconclusive
Cc1c(OC(C)C(=O)NCc2ccccn2)ccc2c3c(c(=O)oc12)CCC3 (stereo not given)	TDP1 cell noCPT inconclusive, TDP1 cell CPT inconclusive
COc1ccc(NC(=O)CSc2nc3ccccc3c(=O)n2CCCN2CCOCC2)c(OC)c1	TDP1 cell noCPT inconclusive, TDP1 cell CPT inconclusive
CCN(c1ccc(C)cc1)S(=O)(=O)c1nnc(NC(=O)c2ccco2)s1	none
COc1ccc(-c2onc3ccc(C(=O)/C=C/N(C)C)cc23)cc1	TDP1 cell noCPT 21µM, TDP1 cell CPT 13µM
CCOc1ccc(C2=C(C(=O)CC)Sc3nncn3N2C(=O)CC)cc1	TDP1 cell noCPT inconclusive, TGFb SMAD3 inh inconclusive, TDP1 cell CPT 16µM (no result: ATXN2 expr inh, ATXN viability)
CN(C(=O)c1ccc(NC(=O)Cc2cccc(NC(=O)C3CCCN(C(=O)C4CCCC4)C3)c2)cc1)C1CCCC1 (stereo not given)	TDP1 cell noCPT inconclusive, TGFb SMAD3 inh inconclusive, TDP1 cell CPT 21µM
Cc1ccc(CNCc2ccccc2Cl)cc1	TDP1 cell noCPT inconclusive
Cc1nn(CC(=O)NC(C)c2ccccc2)c(=O)c2cc3occc3n12 (stereo not given)	none

Screens deposited in PubChem BioAssay by National Center for Advancing Translational Sciences (NCATS).
